Assay results published in PubChem BioAssay AID1508600 (Functional Genomics Laboratory (NCATS/FGL), 2020).
About 3,700 (7%) of roughly 53,000 sequences were called active. The sample as a whole holds a higher share of actives than the screen did. Unmarked numbers belong to inactive results.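 How the source made its calls: active means gene knockdowns whose robust z-score for IL-1 alpha signal is at least 2 or at most -2, so actives lie on both sides; inactive means the rest.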

Test: Components of the Cytosolic LPS Sensing Pathway: Gene Identification via Genome-wide siRNA Screen;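 further: robust z of the log signal after scaling to non-targeting control siRNA wells of the plate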
Details: RAW264.7 macrophages, IL-1a HTRF, actives lie on both sides, screened at 100 nM (by protocol), cells primed 5 h with Pam3CSK4 first
Outline: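 RAW264.7 mouse macrophages reverse-transfected with single siRNAs (100 nM final) for 48h, primed with Pam3CSK4 for 5 hours, then transfected with LipidA for 24 hour. Supernatant IL-1a read by HTRF; values normalized to negative-control median, log-transformed robust z-scores.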

For GGAUUGUCCUUGAUGGCUGTT against Plek2, which z-score is on record?
The z-score was -0.116.

With CCGUCGUGGGUGAUAUCAUTT against 2310022A10Rik as the sequence, how does the z-score read?
Its z-score is -0.0389.

With GGAGGAUCUUUCAAAGAGATT against Egfl8 as the sequence, how does the z-score read?
The z-score was 0.763.

For GCUCGCCUGCAUUUCAUCATT against Pank4, which z-score is on record?
The z-score was 3.3 (active).

With GGGCAUAUUCACGAUCAAUTT against Fut2 as the sequence, how does the z-score read?
Its z-score is 1.43.

Which z-score does the source give for GGAGACUCCAACUACUUCATT against Sycp1 here?
The z-score was 1.23.

Which z-score does the source give for GGUCCUCCCAUAAUCUAGUTT against Lrrc75a here?
The z-score was 1.18.

For GGUAAAACCCAAUAGUAACTT against Gclm, which z-score is on record?
The z-score was 0.45.

Which z-score does the source give for GGUUUCAAUAAUCCAGGAATT against Naa16 here?
The z-score was 0.352.

With GCUGUUCCACAUUGAAGUGTT against Pcdh18 as the sequence, how does the z-score read?
The z-score was 2.84 (active).

Which z-score does the source give for GCUUCACAUGAAGCAACCUTT against Fam149b here?
Its z-score is -0.102.

For GGAAACCAUUGAAGAUGUUTT against Psmd13, which z-score is on record?
Its z-score is -1.2.

Which z-score does the source give for GGCUGUUUUUGCCGGUAUCTT against Teddm3 here?
Its z-score is 1.58.

Which z-score does the source give for CCUGGUAAUCACAAUUUCGTT against Tor1b here?
The z-score was -0.655.

For GGAGAGAAAUUUGACACUCTT against Mgrn1, which z-score is on record?
The z-score was -0.0326.

With GCCAUCAACAGCAUUUACATT against Glt8d2 as the sequence, how does the z-score read?
Its z-score is -0.455.

For GGCCGUACUAGAUUUUCUUTT against Olfr695, which z-score is on record?
Its z-score is 1.35.

With GGGUUUUUUUAGAGAGAUUTT against Susd3 as the sequence, how does the z-score read?
The z-score was -2.11 (active).

With GGUGAAAAUACAUUGCCAGTT against Plk4 as the sequence, how does the z-score read?
The z-score was -0.712.

Which z-score does the source give for GGAGUCUCCUUAUAUUAAUTT against Alcam here?
The z-score was 0.896.

With GGGCAGUGAAAUCCUGUCUTT against Trim16 as the sequence, how does the z-score read?
The z-score was -2.81 (active).

For “GCCACUGGUUCCAAUCGUCTT against Ncs1”, which z-score is on record?
Its z-score is -0.354.

For “GGGAUAAGACAGGAGACUUTT against Slc16a11”, which z-score is on record?
Its z-score is 0.227.

Which z-score does the source give for GGUGAAAGACCAUUUAUUUTT against Zxdc here?
Its z-score is 0.657.

For GCCAGACUGGAGGUAAAAUTT against Serpinb10, which z-score is on record?
Its z-score is -2.24 (active).

For GGCAAUGUUUUUCUUGUUGTT against 9330132A10Rik, which z-score is on record?
Its z-score is -1.12.

With GCAUGUAGUUCAUCAGUACTT against Tubgcp5 as the sequence, how does the z-score read?
Its z-score is 0.874.

Which z-score does the source give for GGCAACAUGACAAUUGUGGTT against Olfr1215 here?
Its z-score is -0.00863.

Which z-score does the source give for GCUUCUGUUCGUUACGUCCTT against Ndufc2 here?
The z-score was 2.55 (active).

With GCAAGGAGGUCCAACUAAGTT against Fzd8 as the sequence, how does the z-score read?
The z-score was 0.239.
